The text below walks through data of article PMC7862700, “An all-to-all approach to the identification of sequence-specific readers for epigenetic DNA modifications on cytosine”.

Common to all, as to test: DAPPL (digital affinity profiling via proximity ligation, sequencing); 10 mM Tris-HCl pH 7.5, 50 mM NaCl, 1 mM DTT, 4% glycerol, room temperature, 30 min; GST-TFs on glutathione beads, 16-mer random dsDNA library, 0.1% formaldehyde crosslink after washing; high values mean tight binding
What all share (details): protein: recombinant; tags: N-terminal GST; dsDNA, one strand shown

The target in one experiment is T1, FLI1 (Homo sapiens, UniProt Q01543 1-452).
T1 sequence: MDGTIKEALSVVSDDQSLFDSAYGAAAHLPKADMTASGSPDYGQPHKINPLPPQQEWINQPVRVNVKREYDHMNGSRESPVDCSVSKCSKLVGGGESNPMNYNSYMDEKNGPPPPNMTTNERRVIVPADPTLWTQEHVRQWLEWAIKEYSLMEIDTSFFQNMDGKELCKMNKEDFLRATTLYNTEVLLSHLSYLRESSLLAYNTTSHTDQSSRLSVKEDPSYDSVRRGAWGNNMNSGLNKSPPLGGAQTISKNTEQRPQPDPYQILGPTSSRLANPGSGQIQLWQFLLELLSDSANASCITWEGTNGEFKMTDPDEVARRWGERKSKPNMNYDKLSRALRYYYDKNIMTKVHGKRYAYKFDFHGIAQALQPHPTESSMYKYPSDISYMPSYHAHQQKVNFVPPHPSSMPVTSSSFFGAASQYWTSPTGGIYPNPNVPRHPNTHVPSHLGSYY
Summed up:
(§1)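 In yeast, human transcription factors were expressed with a GST fusion, then pulled down on glutathione beads and given DNA barcodes. Pooled with a tag-only sample, they were exposed to 200 nmole of a 16-mer random double-stranded DNA library (Tris/NaCl/DTT/glycerol buffer, room temperature, 30 min), washed, crosslinked with 0.1% formaldehyde, proximity-ligated using BsaI/T4 ligase for 1 h at 37 °C, PCR-amplified and read on an Illumina NextSeq500. Each hexamer's frequency of reads for a factor, divided by the matching frequency for the tag-only sample, gives the binding signal.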

The next experiment deals with T2, ELK1 (Homo sapiens, UniProt P19419 1-428).
T2 sequence: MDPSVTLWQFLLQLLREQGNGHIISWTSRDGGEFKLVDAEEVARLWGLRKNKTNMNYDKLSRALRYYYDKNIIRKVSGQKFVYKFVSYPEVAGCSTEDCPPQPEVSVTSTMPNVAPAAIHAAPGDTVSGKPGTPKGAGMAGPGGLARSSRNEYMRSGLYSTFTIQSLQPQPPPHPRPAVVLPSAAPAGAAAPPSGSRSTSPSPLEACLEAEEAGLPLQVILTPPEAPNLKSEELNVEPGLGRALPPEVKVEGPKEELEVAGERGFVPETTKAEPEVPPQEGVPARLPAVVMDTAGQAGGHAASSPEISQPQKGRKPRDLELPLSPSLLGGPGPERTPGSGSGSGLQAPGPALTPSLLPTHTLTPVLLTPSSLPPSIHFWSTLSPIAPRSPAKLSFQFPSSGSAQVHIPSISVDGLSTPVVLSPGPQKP
The method in brief:
as §1

The target in a further experiment is T3, GABPA (Homo sapiens, UniProt Q06546 1-454).
T3 sequence: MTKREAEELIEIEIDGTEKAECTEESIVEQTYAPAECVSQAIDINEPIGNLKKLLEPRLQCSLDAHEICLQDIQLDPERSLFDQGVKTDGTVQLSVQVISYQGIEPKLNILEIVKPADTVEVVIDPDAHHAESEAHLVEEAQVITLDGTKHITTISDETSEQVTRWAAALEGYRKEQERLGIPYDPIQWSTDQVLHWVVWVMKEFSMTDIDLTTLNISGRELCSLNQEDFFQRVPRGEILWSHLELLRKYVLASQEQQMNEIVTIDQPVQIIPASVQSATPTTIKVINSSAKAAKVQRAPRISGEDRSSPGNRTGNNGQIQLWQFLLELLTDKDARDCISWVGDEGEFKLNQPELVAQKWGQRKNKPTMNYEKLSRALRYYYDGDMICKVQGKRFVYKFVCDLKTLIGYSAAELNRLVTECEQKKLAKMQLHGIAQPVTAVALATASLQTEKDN
The method in brief: as §1

In the next experiment the target is T4, ERG (Homo sapiens, UniProt P11308 1-479).
T4 sequence: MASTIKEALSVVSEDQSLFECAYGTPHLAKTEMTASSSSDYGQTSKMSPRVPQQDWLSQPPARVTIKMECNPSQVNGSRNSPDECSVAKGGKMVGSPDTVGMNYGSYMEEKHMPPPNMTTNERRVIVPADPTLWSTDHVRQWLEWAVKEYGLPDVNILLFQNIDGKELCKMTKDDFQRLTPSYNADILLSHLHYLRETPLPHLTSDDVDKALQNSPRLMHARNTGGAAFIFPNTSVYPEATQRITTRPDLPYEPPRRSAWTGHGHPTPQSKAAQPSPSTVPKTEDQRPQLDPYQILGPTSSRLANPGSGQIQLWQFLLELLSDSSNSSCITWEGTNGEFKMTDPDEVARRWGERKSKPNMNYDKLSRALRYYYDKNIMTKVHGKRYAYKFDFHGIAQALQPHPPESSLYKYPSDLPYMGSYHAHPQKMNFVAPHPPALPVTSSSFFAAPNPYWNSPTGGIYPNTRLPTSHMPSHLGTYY
Summed up: as §1

The target in the next experiment is ELF1 (Homo sapiens, UniProt P32519 1-619). The method in brief: as §1
The next experiment addresses T5, EHF (Homo sapiens, UniProt Q9NZC4 1-300).
T5 sequence: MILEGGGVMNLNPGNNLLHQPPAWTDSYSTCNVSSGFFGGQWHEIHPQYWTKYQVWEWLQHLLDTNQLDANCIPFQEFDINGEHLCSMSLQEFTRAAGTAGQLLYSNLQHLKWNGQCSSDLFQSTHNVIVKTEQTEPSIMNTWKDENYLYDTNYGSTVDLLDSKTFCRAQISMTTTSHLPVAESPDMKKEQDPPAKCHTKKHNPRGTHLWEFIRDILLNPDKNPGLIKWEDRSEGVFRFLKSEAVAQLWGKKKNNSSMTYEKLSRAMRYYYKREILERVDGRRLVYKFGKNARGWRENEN
The method in brief:
as §1

For a further experiment, the target named is SPI1 (Homo sapiens, UniProt P17947 1-270). The method in brief: as §1
The target of the next experiment is SPIB (Homo sapiens, UniProt Q01892 1-262). Summed up:
as §1

Another experiment addresses T6, ELK3 (Homo sapiens, UniProt P41970 1-407).
T6 sequence: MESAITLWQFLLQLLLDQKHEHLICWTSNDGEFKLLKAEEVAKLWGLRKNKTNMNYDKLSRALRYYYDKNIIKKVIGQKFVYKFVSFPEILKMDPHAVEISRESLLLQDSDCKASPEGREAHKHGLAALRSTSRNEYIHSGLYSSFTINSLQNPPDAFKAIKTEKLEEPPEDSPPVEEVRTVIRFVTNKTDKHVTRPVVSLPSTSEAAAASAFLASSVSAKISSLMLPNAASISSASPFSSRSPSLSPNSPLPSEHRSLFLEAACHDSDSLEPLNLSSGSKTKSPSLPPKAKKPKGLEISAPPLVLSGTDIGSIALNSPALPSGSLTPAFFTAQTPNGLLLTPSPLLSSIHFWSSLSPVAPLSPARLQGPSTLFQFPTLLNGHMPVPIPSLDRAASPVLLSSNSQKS
The method in brief: as §1

Chain of SPIB (Q01892 whole entry): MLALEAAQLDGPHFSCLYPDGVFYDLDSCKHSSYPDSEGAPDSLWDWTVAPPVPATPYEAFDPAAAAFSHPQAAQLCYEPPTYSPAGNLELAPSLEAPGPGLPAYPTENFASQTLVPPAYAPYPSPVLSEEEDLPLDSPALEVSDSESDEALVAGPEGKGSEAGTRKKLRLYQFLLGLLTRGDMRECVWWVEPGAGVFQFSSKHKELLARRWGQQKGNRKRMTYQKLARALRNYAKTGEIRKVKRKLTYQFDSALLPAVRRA
Chain of ELF1 (P32519 whole entry): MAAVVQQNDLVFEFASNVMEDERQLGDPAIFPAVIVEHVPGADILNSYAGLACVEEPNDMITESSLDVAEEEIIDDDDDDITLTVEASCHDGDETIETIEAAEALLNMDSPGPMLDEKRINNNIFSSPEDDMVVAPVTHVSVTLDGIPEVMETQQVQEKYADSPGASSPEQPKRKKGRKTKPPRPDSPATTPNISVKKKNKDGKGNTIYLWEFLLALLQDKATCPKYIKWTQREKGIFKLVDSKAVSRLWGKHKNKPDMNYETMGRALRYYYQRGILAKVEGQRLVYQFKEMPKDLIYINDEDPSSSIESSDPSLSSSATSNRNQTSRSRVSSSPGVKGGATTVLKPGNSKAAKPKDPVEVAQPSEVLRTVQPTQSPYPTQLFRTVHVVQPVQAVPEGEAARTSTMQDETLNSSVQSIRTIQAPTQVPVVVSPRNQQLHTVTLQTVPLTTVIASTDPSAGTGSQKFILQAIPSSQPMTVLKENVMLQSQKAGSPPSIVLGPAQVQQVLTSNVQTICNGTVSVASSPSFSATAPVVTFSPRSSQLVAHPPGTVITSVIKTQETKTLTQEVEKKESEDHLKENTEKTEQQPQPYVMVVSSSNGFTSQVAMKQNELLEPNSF

In the case of ACCTTT, the binding signal with FLI1 is 1.52 fold enrichment (6-mer frequency, TF over GST control); in the experiment with ELK1, 1.33 fold enrichment (6-mer frequency, TF over GST control); with GABPA, 1.47 fold enrichment (6-mer frequency, TF over GST control); with ERG, 1.38 fold enrichment (6-mer frequency, TF over GST control); with ELF1 it was 1.47 fold enrichment (6-mer frequency, TF over GST control); in the experiment with EHF, 1.38 fold enrichment (6-mer frequency, TF over GST control). In addition, the binding signal with SPI1 was 1.49 fold enrichment (6-mer frequency, TF over GST control); in the experiment with SPIB, 1.45 fold enrichment (6-mer frequency, TF over GST control); with ELK3, 1.35 fold enrichment (6-mer frequency, TF over GST control).

For AATACC, the binding signal with FLI1 is 1.25 fold enrichment (6-mer frequency, TF over GST control); with ELK1 it was 1.09 fold enrichment (6-mer frequency, TF over GST control); with GABPA, 1.09 fold enrichment (6-mer frequency, TF over GST control); with ERG it was 1.21 fold enrichment (6-mer frequency, TF over GST control); in the experiment with ELF1 it was 1.19 fold enrichment (6-mer frequency, TF over GST control); in the experiment with EHF, 1.19 fold enrichment (6-mer frequency, TF over GST control). For the same sequence, the binding signal is 1.14 fold enrichment (6-mer frequency, TF over GST control) in the experiment with SPI1; 1.16 fold enrichment (6-mer frequency, TF over GST control) with SPIB; 1.25 fold enrichment (6-mer frequency, TF over GST control) in the experiment with ELK3.

As to TTCCAA, the binding signal was 1.39 fold enrichment (6-mer frequency, TF over GST control) in the experiment with FLI1; 1.19 fold enrichment (6-mer frequency, TF over GST control) with ELK1; 1.34 fold enrichment (6-mer frequency, TF over GST control) with GABPA; 1.26 fold enrichment (6-mer frequency, TF over GST control) with ERG; 1.31 fold enrichment (6-mer frequency, TF over GST control) with ELF1; 1.26 fold enrichment (6-mer frequency, TF over GST control) in the experiment with EHF. Besides, the binding signal is 1.11 fold enrichment (6-mer frequency, TF over GST control) with SPI1; 1.29 fold enrichment (6-mer frequency, TF over GST control) with SPIB; 1.26 fold enrichment (6-mer frequency, TF over GST control) with ELK3.

Consider CGTTTC, for which the binding signal in the experiment with FLI1 is 1.76 fold enrichment (6-mer frequency, TF over GST control); with ELK1, 1.68 fold enrichment (6-mer frequency, TF over GST control); with GABPA, 1.69 fold enrichment (6-mer frequency, TF over GST control); with ERG, 1.98 fold enrichment (6-mer frequency, TF over GST control); in the experiment with ELF1, 1.71 fold enrichment (6-mer frequency, TF over GST control); with EHF, 1.83 fold enrichment (6-mer frequency, TF over GST control). Also, the binding signal with SPI1 is 1.79 fold enrichment (6-mer frequency, TF over GST control); with SPIB, 1.75 fold enrichment (6-mer frequency, TF over GST control); with ELK3, 1.72 fold enrichment (6-mer frequency, TF over GST control).

In the case of GTCTTT, the binding signal with FLI1 was 1.28 fold enrichment (6-mer frequency, TF over GST control); with ELK1, 1.21 fold enrichment (6-mer frequency, TF over GST control); in the experiment with GABPA, 1.35 fold enrichment (6-mer frequency, TF over GST control); with ERG, 1.15 fold enrichment (6-mer frequency, TF over GST control); with ELF1, 1.26 fold enrichment (6-mer frequency, TF over GST control); with EHF, 1.2 fold enrichment (6-mer frequency, TF over GST control). Moreover, the binding signal is 1.38 fold enrichment (6-mer frequency, TF over GST control) with SPI1; 1.23 fold enrichment (6-mer frequency, TF over GST control) with SPIB; 1.34 fold enrichment (6-mer frequency, TF over GST control) with ELK3.

For ATATCA, the binding signal with FLI1 was 1.23 fold enrichment (6-mer frequency, TF over GST control); in the experiment with ELK1, 1.24 fold enrichment (6-mer frequency, TF over GST control); with GABPA, 1.22 fold enrichment (6-mer frequency, TF over GST control); in the experiment with ERG, 1.14 fold enrichment (6-mer frequency, TF over GST control); with ELF1, 1.2 fold enrichment (6-mer frequency, TF over GST control); with EHF, 1.15 fold enrichment (6-mer frequency, TF over GST control). The binding signal with SPI1 was 1.13 fold enrichment (6-mer frequency, TF over GST control); with SPIB, 1.14 fold enrichment (6-mer frequency, TF over GST control); with ELK3, 1.11 fold enrichment (6-mer frequency, TF over GST control).

For the sequence TCTTGG, the binding signal is 1.44 fold enrichment (6-mer frequency, TF over GST control) with FLI1; 1.35 fold enrichment (6-mer frequency, TF over GST control) in the experiment with ELK1; 1.52 fold enrichment (6-mer frequency, TF over GST control) in the experiment with GABPA; 1.38 fold enrichment (6-mer frequency, TF over GST control) with ERG; 1.28 fold enrichment (6-mer frequency, TF over GST control) with ELF1; 1.48 fold enrichment (6-mer frequency, TF over GST control) with EHF. The binding signal in the experiment with SPI1 was 1.35 fold enrichment (6-mer frequency, TF over GST control); in the experiment with SPIB it was 1.4 fold enrichment (6-mer frequency, TF over GST control); with ELK3, 1.4 fold enrichment (6-mer frequency, TF over GST control).

In the case of TCACTG, the binding signal was 1.21 fold enrichment (6-mer frequency, TF over GST control) in the experiment with FLI1; 1.16 fold enrichment (6-mer frequency, TF over GST control) with ELK1; 1.22 fold enrichment (6-mer frequency, TF over GST control) with GABPA; 1.27 fold enrichment (6-mer frequency, TF over GST control) with ERG; 1.26 fold enrichment (6-mer frequency, TF over GST control) in the experiment with ELF1; 1.18 fold enrichment (6-mer frequency, TF over GST control) with EHF. Further, the binding signal with SPI1 was 1.15 fold enrichment (6-mer frequency, TF over GST control); with SPIB, 1.3 fold enrichment (6-mer frequency, TF over GST control); in the experiment with ELK3 it was 1.2 fold enrichment (6-mer frequency, TF over GST control).
